Only a selection was taken, and hits are over-represented in it overall.
KDM5B inh = KDM5B demethylase inhibition | KDM5B demethylase, FDH-coupled NADH fluorescence (FDH is formaldehyde dehydrogenase) | Potency, µM (top dose mostly 57.7 µM), most hits filed as inhibitors | 220,000 compounds, 2.6% hits; active = well fitted inhibition curve with a large enough effect; note: 0% is about no effect; nearly all actives have a fitted effect of over 70% in size
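Compound dilutions met 200 nM (final) KDM5BΔAP for 10 min at room temperature before substrate addition. The substrate mix held 12.5 µM H3K4me3 with cofactors 25 µM α-ketoglutarate and 50 µM Fe²⁺. NADH signal gain over 30 min defined activity.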
* marks the source's active call; other numbers are inactive results; i = inactive. Potency is the fitted concentration of half-maximal effect.

SMILES	KDM5B inh
c1csc(-c2ccnc(N[C@H]3CO[C@H]4[C@@H]3OC[C@@H]4NCC3CCCCC3)n2)c1	40µM*
CCC(=O)N1CCc2c(sc3ncnc(N)c23)C1	28µM*
COc1ccc(-c2onc(C)c2C(=O)N2CCC(Cc3ccc(F)cc3)CC2)cc1	i
CCCCCCCCSCC(=O)O	i
CN(C)C[C@@H]1CN(S(C)(=O)=O)C[C@H]1NC(=O)c1ccc(F)c(F)c1	i
Cc1ccccc1-n1c(C)c(C)n2c3c(=O)[nH]c(=O)n(C)c3nc12	i
CN1CCN(C(=O)CCC[C@@H]2[C@H]3CCCN4CCC[C@@H](CN2Cc2ccccc2)[C@@H]34)CC1	32µM*
CC(C)C(=O)N1CCC(C(=O)Nc2cccc(OCC3CCCO3)c2)CC1 (centres undefined)	i
CCn1cnnc1CC1CCN(C(=O)c2ccccc2)CC1	i
O=C(NC1CCCCC1)c1ccc(Cl)nc1	i
Cc1cccc(-n2nc(C)c(CCC(=O)N3CCSCC3)c2Oc2ccc(F)cc2F)c1	i
O=C(Cc1ccc(F)cc1)NC1CCN(c2cc(-c3ccc(F)cc3)[nH]n2)CC1	i
C[S+](=O)([O-])c1cccc(NC(=O)Cc2c[nH]c3ncc(-c4ccccc4)cc23)c1	32µM*
O=C(NCc1ccccn1)c1ccc(Cn2ccn3nc4c(c3c2=O)CCCC4)cc1	i
Cn1ccc2c(C(=O)NCc3cccnc3)nc(-c3cccc4cc[nH]c34)cc21	35µM*
Cc1nc(-c2ccc(F)cc2)c(CC(=O)N2CCN(S(=O)(=O)c3cccc(Cl)c3)CC2)s1	i
COc1ccc(CN2CC[C@H](c3nc4ccc(OC)cc4[nH]3)C2)cc1	i
O=C(NCc1cccs1)c1noc(-c2ccc(F)cc2)n1	i
COc1ccccc1CNC(=O)C[C@@H]1c2nc(-c3cccnc3)sc2C[C@@H]2[C@](C)(CO)[C@H](O)CC[C@]21C	25µM*
O=c1[nH]nc2n1CCN(Cc1ccccc1F)CC2	i
COc1ccc(C(CNC(=O)c2oc3ccccc3c2C)N2CCCCC2)cc1 (centres undefined)	i
COc1ccc(Nc2nccc3c(=O)cc(N4CCOCC4)oc23)cn1	32µM*
COc1ccc(-c2nc(C)nc3c2CN(Cc2ccc(NC(C)=O)cc2)CC3)cc1	22µM*
CCN(CC)C(=O)N1CCC(c2noc(-c3cnccn3)n2)C1 (centres undefined)	i
CCc1ccc(OCC(=O)Nc2cc(-c3nc4cc(C)ccc4o3)ccc2C)cc1	i
SMILES	KDM5B inh
Cc1ccc(C#N)c(N2CCC(c3nnc(Cn4cncn4)n3C)CC2)n1	28µM*
O=C1Nc2ccc(-c3ccccc3F)cc2C(=O)N2CC[C@H](NS(=O)(=O)c3cccs3)[C@@H]12	i
Cc1ccc(NC(=O)COC(=O)COc2cccc3c2OC(C)(C)C3)cc1C	i
CN1CCC(CNC(=O)c2cc(-c3ccc(F)cc3)cc3ncn(C)c23)CC1=O (centres undefined)	32µM*
COc1ccc(C(=O)N[C@@H]2CCC[C@@H]2C(=O)N2CCN(c3ccccc3F)CC2)cc1	i
O=C(CCc1cccnc1)N1CCC(c2[nH]ncc2-c2cccc(F)c2)CC1	i
COc1ccc(CCNC(=O)c2c(C)noc2-c2cccs2)cc1OC	i
COc1ccc(C(=O)NCCn2ccn3nc(-c4ccc(C)cc4C)cc3c2=O)cc1F	i
COc1cccc(NC(=O)c2sc3nc(C)c(C(=O)Nc4ccc(Cl)cc4)c(-c4ccc(Br)cc4)c3c2N)c1	i
Cc1ccc(C(=O)N2CCC3(CC2)CC(c2cccc(C(F)(F)F)c2)=NO3)cc1	i
CCN(CC)CC(C)(C)NS(=O)(=O)c1ccc(Cl)cc1	i
CSc1ccc(Cl)c(C(=O)NCCCn2ccnc2)c1	i
COc1cc(OC)cc(C(=O)NNC(=O)c2ccc(S(=O)(=O)N(C)c3ccccc3OC)cc2)c1	i
Cc1cc(Cl)ccc1OCC(=O)N[C@@H]1CCOC[C@H]1OCC(=O)O	i
COc1cc(CC(=O)Nc2ccccc2-c2ccccc2)ccc1C	i
CCOc1ccc(CC(=O)NC2CCN(c3cc(-c4ccc(OC)cc4)[nH]n3)CC2)cc1	i
Cc1cc(C(=O)N2CC[C@@](C)(O)[C@@H](O)C2)c2cc(Cl)ccc2n1	i
COc1ccccc1-c1nc2nccc(-c3cccnc3)n2n1	i
Cn1c(C(=O)NCCNC(=O)c2ccccc2F)cc2ccccc21	i
CC(=O)Nc1ccc(NC(=O)COC(=O)c2c(-c3ccccc3)noc2C)cc1	i
COC(=O)c1c(SCC(=O)Nc2ccccc2C(F)(F)F)[nH]c2ccc(Cl)cc2c1=O	i
Cc1ccn2c(C(=O)NCc3cccnc3N3CCN(C)CC3)c(C)nc2c1	i
N#Cc1ccccc1COC(=O)c1ccc2ccccc2c1	i
O=C(NCC1Cn2cccc2CN1Cc1ccccc1)c1ccsc1 (centres undefined)	25µM*
COc1ccc(NC(=O)Cn2c(=O)n(-c3ccc(C)cc3)c(=O)c3c2cnn3C)cc1	i
SMILES	KDM5B inh
c1ccc(-c2ccnc3nc(-c4cccs4)nn23)cc1	32µM*
O=C(O)CC1c2ccccc2CCN1S(=O)(=O)c1cccs1 (centres undefined)	i
CCCCC(=O)Nc1ccc2c(c1)nc1n2CCSC1	i
O=C(CCCc1ccccc1)NCc1nnc2c(-c3nc(C4CC4)no3)cccn12	28µM*
O=C(CN1C(=O)C(c2ccccc2)=NC12CCCCC2)NCc1ccccc1	i
Cc1nnc(-c2cc(N3CCN(c4ccccn4)CC3)ccn2)n1C	i
O=C1CO[C@H]2CN(c3nccc(C(F)(F)F)n3)C[C@H]2N1Cc1ccc(F)cc1	i
CC(C)CN(Cc1cccnc1)C1CN(S(=O)(=O)Cc2ccccc2)C1	i
COc1ccccc1OCc1cc(C(=O)NCc2ccc3c(c2)OCO3)n[nH]1	i
Cn1cc(CC(=O)N2CCCc3ncc(C(=O)Nc4cccc(C(F)(F)F)c4)cc32)c2ccccc21	22µM*
O=C1CC(c2noc(-c3ccccc3F)n2)CN1c1ccc(Cl)cc1 (centres undefined)	i
O=C(NCc1ccc(S(=O)(=O)N2CCOCC2)cc1)c1cc(Cl)ccc1O	i
CCCCOc1ccc(CNC(=O)c2cc3n(n2)CCCN(Cc2ccc(C)cc2)C3=O)cc1	i
CC(C)Oc1ccc2c(NC(=O)c3ccn(C)n3)nn(CC(F)(F)F)c2c1	i
CCc1ccc(S(=O)(=O)NCc2cccs2)cc1	i
CCCn1nc(C(=O)OC(C)C(=O)Nc2cc(C)on2)c2ccccc2c1=O (centres undefined)	i
COCC1CN(C(C)=O)CC12CCN(C(=O)Cc1cccc(F)c1)CC2 (centres undefined)	i
CN(Cc1cccs1)C(=O)c1cc(-c2ccncc2)nc2ccccc12	i
Cc1ccc(-c2cc(N3CCCN(C(=O)c4ccccn4)CC3)n[nH]2)cc1C	i
O=C1CCN(Cc2ccccc2)CCOCCN1	i
C=CCNC(=S)NNC(=O)C(C)(C)O	i

Screens: PubChem BioAssay, National Center for Advancing Translational Sciences (NCATS)
